Screening results (PubChem BioAssay)
Only some compounds are listed: those with a hit (about 7.5% of all), similar ones and a draw of the others.
B2AR arrestin: qHTS assay of beta-arrestin-biased ligands of beta2-adrenergic receptor; AID 492947, 2010; beta-arrestin recruitment to beta2AR, cell-based reporter; hit rate 0.02% among 330,000; Potency, µM (top dose mostly 46.1 µM), for the others: top-dose activation, hits mostly activators;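 further: potency means the concentration at half of the fitted maximal effect; 0% = DMSO controls and full agonism = EC100 isoproterenol or metaproterenol; nearly all actives have a fitted effect of over 65% in size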
VP16 counter: VP16 counterscreen qHTS for inhibitors of ROR gamma transcriptional activity. Drosophila S2 Gal4-VP16 UAS-luciferase, luminescence, 20 h. Potency, µM (doses to about 53.6 µM), for the others: at the top dose activity, negative = inhibition, usual class: inhibitors. hit rate 3.5% among 310,000;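 further: Gal4-VP16 expression switched on by copper sulfate through the metallothionein promoter; potency means the concentration at half of the fitted maximal effect; nearly all actives have a fitted effect of over 50% in size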
TSHR antag: Antagonists of the Thyroid Stimulating Hormone Receptor: HTS campaign; TSHR-expressing cells, TSH-stimulated cAMP HTRF, 2 h; active compounds read low; AID 504810, 2011; hit rate 0.2% among 330,000; Thyrotropin receptor (Homo sapiens), P16473; activity change, negative = inhibition, % at 11.5 µM;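 active means activity change below a set negative limit, meaning inhibition stronger than a set level, cut at about -70% in these data; inconclusive means activity change between two set negative limits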
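Read-out is FRET at 665 nm (cryptate excitation 337 nm) from a cryptate-tagged anti-cAMP antibody, competed by cell cAMP against cAMP-d2. Compounds are tested on freshly harvested TSHR cells challenged with 4nM TSH (EC80) for 2 hours at 37 deg C.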
RORgamma inh: qHTS for inhibitors of ROR gamma transcriptional activity. Potency, µM (top dose mostly 53.6 µM), for inactives: top-dose activity change, negative = inhibition, most hits filed as inhibitors. Nuclear receptor ROR-gamma (Mus musculus), P51450. Drosophila S2 Gal4-RORgamma UAS-luciferase reporter, 20 h. hit rate 5.4% among 310,000; further: potency means the concentration at half of the fitted maximal effect; nearly all actives have a fitted effect of over 60% in size
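Compounds are pin-transferred onto Drosophila Schneider cells expressing a copper-inducible Gal4–ROR gamma transactivation domain fusion. After 1 hr, copper sulfate is added to 700 uM final; luciferase is read 20 hr later.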
ELG1 repair inh: qHTS screen for small molecules that inhibit ELG1-dependent DNA repair in human embryonic kidney (HEK293T) cells expressing luciferase-tagged ELG1; HEK293T ELG1-luciferase reporter, luminescence, 16 h; DNA damage induced by 5-fluorouridine; Potency, µM (series often up to 46.1 µM), for the others: top-dose activity change, negative = inhibition, most hits filed as inhibitors; hit rate 2.3% among 330,000; further: potency means the concentration at half of the fitted maximal effect; nearly all actives have a fitted effect of over 55% in size
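Luminescence from the luciferase reporter, measured 30 min after ONE-Glo reagent at room temperature, was the read-out. Beforehand, 2,000 cells per well were exposed for 16 hr at 37 °C to 5-fluorouridine together with compound or vehicle.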
The depositor's hits bear a star; ? = inconclusive; . = not tested or not shown; [ ] = remark or other dose. Unless noted, the call rests on the fitted dose curve; in most records, active means well fitted curve in the direction sought with a large enough effect; inconclusive means small, poorly fitted or top-dose-only effect, or another doubt; inactive means no such curve, though single readings can be large; an effect the other way counts as inactive or inconclusive. Unless noted, on the % scale 0 is the no-effect control and ±100 the full control effect.

SMILES	B2AR arrestin	VP16 counter	TSHR antag	RORgamma inh	ELG1 repair inh
N#Cc1ccc(C[C@H](C(=O)O)N2C(=O)c3ccc(C(=O)O)cc3C2=O)cc1	0%	2%	-3	3%	.
COc1cc(NC(=O)c2ccc(OCc3c(C)noc3C)c(OC)c2)cc(OC)c1	4%	.	-14	.	21µM*
COC(=O)C1CCCCN1C(=O)c1cc(COc2cccc3cnccc23)on1 (stereo not given)	-1%	?	-30	-29%	1.5µM*
c1csc(-c2csc3nc(CN4CCOCC4)nc(NCc4ccc5c(c4)OCO5)c23)c1	-1%	?	-5	18µM*	?
COc1ccc(Cl)cc1C(=O)NNC(=O)c1[nH]c(C)c(C(C)=O)c1C	0%	.	-12	.	?
CC(C)C(=O)NC(=S)Nc1ccc(S(=O)(=O)N(C)Cc2ccccc2)cc1	.	?	.	14µM*	.
COc1ccc(/C=C/C(=O)c2ccccn2)cc1	0%	11µM*	4	11µM*	?
COc1cc(/C=C2\SC(=S)N(CCC(=O)NCCc3ccccc3)C2=O)cc(OC)c1OC	-1%	-6%	1	-45%	1%
CC[C@]12c3[nH]c4cc(-c5ccco5)ccc4c3CCN1C(=O)[C@@H](CC(=O)NCCN1CCOCC1)C[C@@H]2C(=O)N1CCN(C(=O)C2CC2)CC1	4%	.	5	.	?
CCOc1ccc(S(=O)(=O)Nc2cccc(OC)c2)cc1	1%	18µM*	8	-31%	?
CCN(C(=S)Nc1ccccc1F)C1CCCCC1	-1%	3%	1	13µM*	1%
COc1cc(OC)c(NC(=O)C2CC(=O)N(c3ccc4c(c3)OCCO4)C2)cc1Cl (stereo not given)	-1%	.	-6	.	-21%
CC1=NC(=O)C(N=Nc2cccc(C(=O)O)c2)N1c1ccccc1 (stereo not given)	0%	8.9µM*	-13	5.6µM*	?
Cc1ccc(CNC(=O)CNC(=S)N(Cc2ccccc2)Cc2ccccc2F)cc1	0%	-7%	-29	-31%	-14%
CCOC(=O)C(C(=O)Nc1cccc(C)n1)C1CCCCC1 (stereo not given)	-1%	9%	-6	-5%	-13%
N#CCCn1c(=O)c(-c2cccs2)nc2cnc(Oc3cccc(Cl)c3)nc21	.	-3%	.	-1%	.
COc1ncc2nc(-c3ccccc3)c(=O)n(CCc3ccccc3)c2n1	.	-4%	.	13%	.
O=C(Nc1ccccc1)Nc1nnc(-c2ccccc2)o1	5%	-2%	15	43%	0%
COc1ccc(/C=C2\C(=O)NC(=S)N2C(=O)c2ccc(F)cc2)cc1	0%	11µM*	-12	8.9µM*	6%
CC12CCC(/C(=N/O)C1=O)C2(C)C (stereo not given)	.	-3%	.	-6%	.
COc1ccc(-n2nnnc2SCC(=O)Nc2cc(OC)c([N+](=O)[O-])cc2C)cc1	-1%	10µM*	-4	6.3µM*	?
COC(=O)c1ccc(/C=C(\C#N)C(=O)NC(C)c2ccccc2)cc1 (stereo not given)	0%	4.5µM*	-11	0.5µM*	?
Cc1ccc(-c2cc(C(=O)Nc3nccs3)c3ccccc3n2)c(C)c1	0%	6.3µM*	-13	4.5µM*	13µM*
